# Out of some 31,000 sequences screened, about 1,400 (4.5%) were called active. Shown is part of a subset that was picked to be rich in actives. A number with no mark means an inactive call.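 How the source made its calls: active means median seed-adjusted z-score above 1 or below -1; inactive means the rest.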
# Test: Novel Modifiers of Survival Motor Neuron (SMN) Protein: Gene Identification via Genome-wide siRNA Screen;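 further: luminescence tracks full-length SMN protein made from the SMN2 reporter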
# Settings: HEK293T SMN2-luciferase reporter, siRNA knockdown, 72 h; actives lie on both sides
# Summary of the method: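 Luciferase signal, proportional to full-length SMN made from an SMN2 cDNA reporter in stable HEK293T cells, was read 72 h after siRNA reverse transfection. Values were expressed as MAD scores after non-targeting-control normalization and log10 conversion; seed analysis flagged off-targets.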
row,Sequence,median seed-adjusted z-score
1,GCAUCCUUGUGUACAUGUGTT against USP41,0.808
2,GCCCGACUCUCUAAUGGAATT against PRKD3,-0.906
3,AGUUCUACAUGCCGGAUGATT against GGTLC1,-0.298
4,GAAUUGCUGAUAAACCUAUTT against SMNDC1,-1.54 (active)
5,GCUUUACCUUGGACCUGAATT against MPL,-0.0153
6,CCACCCUACUAUGCGCACATT against GJA3,0.833
7,AUCUAGACUUCUCUUUAUATT against FHL3,0.105
8,GCAUCUAAUACUUAUGGAATT against MS4A4A,0.296
9,GAAAUCGACUCUCACCAAATT against IL18RAP,-0.681
10,GCAACAGCAUUGUCCGUGUTT against LRRN2,0.324
11,AAAUCCUUGGGUCAACAUUTT against NOX1,-0.221
12,AGACCUGCGUGGUGCACUATT against FKBP1A,0.113
13,GGUUGCUAUCAAUACCCUUTT against SLC22A18,-0.654
14,GGUGUUUGAUAUUCGAAUUTT against USP40,0.00437
15,CGGAAAAUCAGCAACAUCATT against EPS8L2,-0.497
16,CGAUGAACGAGUACAUUGATT against GRIA2,-1.02 (active)
17,GGAACAAGAGUGGACGGAATT against PIAS3,-0.216
18,GGUUAUACUCGGGCAGAGATT against NDUFS5,-1.35 (active)
19,GCUGCUCUGUUGAUGCUUATT against POMT1,0.327
20,CCAGUCGCGUAAGACAACATT against PYDC1,-1.44 (active)
21,CGAUUCACCAGGAACGACATT against ZBTB7B,-0.242
22,AGCUCACAAGGAUCCCAAUTT against THPO,-0.0366
23,CGCUCUCUUCACUUACGAATT against MYO10,0.8
24,CAAAGAUUCUGACUGAUGATT against GPATCH4,-0.519
25,GGCUUUUAGCCUGAAGAAATT against PRDM5,-0.463
26,GAUGAUUCGUUGGUAUCUATT against GRIA2,-1.02 (active)
27,GAAAUCUUCUUGAGUGUAATT against GPR141,-0.777
28,CUAUAGCAAGUGAACUAAATT against COG5,-0.0609
29,CAGAAUCGCUUCUACAAGATT against SPAG6,-0.439
30,GGAAGACUCAUUGAACAUATT against CASP1,-0.331
